JMJD2A Tudor: qHTS Assay for Inhibitors of JMJD2A-Tudor Domain; Lysine-specific demethylase 4A (Homo sapiens), O75164; AlphaScreen JMJD2A-Tudor / H3K4me3 peptide binding; Potency, µM (top dose mostly 114 µM), without a hit: at the highest dose activity change, negative = inhibition, usual class: inhibitors; hit rate 4.4% among 390,000; further: on the % scale 0 is the no-effect control and ±100 the full control effect; nearly all actives have a fitted effect of over 50% in size
HP1b binding inh: HTS for Inhibitors of HP1-beta Chromodomain Interactions with Methylated Histone Tails | Chromobox protein homolog 1 (Homo sapiens), P83916 | AlphaScreen HP1-beta / biotin-H3K9me3 peptide binding | Potency, µM (top dose mostly 114 µM), inactives show at the top dose activity change, negative = inhibition, most hits filed as inhibitors | hit rate 0.56% among 390,000; further: nearly all actives have a fitted effect of over 70% in size
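Compound inhibition of the preformed complex between 50 nM HP1-beta and 50 nM biotinylated H3K9me3 peptide was read by AlphaScreen. Buffer was PBS pH 7.4 with 0.01% Tween-20. Incubations ran 30 min at room temperature, with 10 ug/mL donor/acceptor beads.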
G9a block: qHTS Assay for Inhibitors of Histone Lysine Methyltransferase G9a | Potency, µM (top dose mostly 102 µM), for the others: at the highest dose activity, negative = inhibition, hits mostly inhibitors | Histone-lysine N-methyltransferase EHMT2 (Homo sapiens), Q96KQ7 | hit rate 8.8% among 350,000 | G9a H3K9 monomethylation, AlphaScreen, 2 h; further: on the % scale 0 is the no-effect control and ±100 the full control effect; nearly all actives have a fitted effect of over 75% in size
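Compounds were preincubated with 20 nM G9a for 15 min, after which biotinylated H3K9 peptide (500 nM) and SAM (20 uM) started a 2 h room-temperature reaction. Monomethylated product was quantified by antibody-based AlphaScreen chemiluminescence.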
BAZ2B block: qHTS Assay for Inhibitors of BAZ2B; AlphaScreen BAZ2B-H3K14Ac peptide displacement; Potency, µM (series often up to 114 µM), without a hit: top-dose activity change, negative = inhibition, actives largely listed as inhibitors; Bromodomain adjacent to zinc finger domain protein 2B (Homo sapiens), Q9UIF8; hit rate 4.4% among 360,000; further: on the % scale 0 is the no-effect control and ±100 the full control effect; nearly all actives have a fitted effect of over 60% in size
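AlphaScreen displacement: compounds (up to 110uM) incubated 30 min at room temperature with a preformed 50 nM BAZ2B/50 nM biotinylated H3K14Ac peptide complex in PBS pH 7.4 with Tween-20. Donor and acceptor beads at 10 ug/mL final added, 20 min light-protected before reading.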
Sfp inh: qHTS Assay for Inhibitors of Bacillus subtilis Sfp phosphopantetheinyl transferase (PPTase) | Potency, µM, for the others: largest response in the series, negative = inhibition, most hits filed as inhibitors | Biochemical Sfp PPTase activity, qHTS | hit rate 3.5% among 310,000 | AID 1490, 2009;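 further: the enzyme is Sfp with the accession as filed and its product quenches rhodamine fluorescence; 0% = enzyme reaction without inhibitor and -100% = no enzyme wells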
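Sfp 15 nM + cpd, 15 min RT; start w/ rhodamine-CoA 5 uM, BHQ-2-YbbR 12.5 uM (final); 50 mM Hepes pH 7.6, 10 mM MgCl2, 0.01% NP-40, 0.01% BSA; read 525/598 nm at 0 and 30 min.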
ALOX12 inh: Primary qHTS assay for inhibitors of human arachidonate 12S-lipoxygenase (ALOX12): Round 2. Potency, µM (doses to about 108 µM), for inactives: top-dose activity change, negative = inhibition, hits mostly inhibitors. Polyunsaturated fatty acid lipoxygenase ALOX12 (Homo sapiens), P18054. purified 12hLO, xylenol orange hydroperoxide absorbance. AID 1671190, 2021. hit rate 1.1% among 580,000; further: on the % scale 0 is the no-effect control and ±100 the full control effect
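Hydroperoxide product was detected by ferrous iron/xylenol orange as the 573 to 405 nm absorbance ratio. Arachidonic acid at 40 uM (final) was turned over for 30 min at room temperature by 150 nM human 12hLO, pH 7.0 Hepes buffer, after 15 min compound preincubation.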
* = called active by the depositor; ? = inconclusive; · = no result given; [ ] = another dose, or the depositor's remark. Sampled rows, rich in hits. Any-hit rate of the full collection: about 8.7%. The call rests on the fitted dose curve; in most records, active means well fitted curve in the direction sought with a large enough effect; inconclusive means small, poorly fitted or top-dose-only effect, or another doubt; inactive means no such curve, though single readings can be large; an effect the other way counts as inactive or inconclusive. Potency means the concentration at half of the fitted maximal effect.

SMILES | JMJD2A Tudor | HP1b binding inh | G9a block | BAZ2B block | Sfp inh | ALOX12 inh
COc1cc(C(=O)Nc2sc3ccccc3c(=O)c2-c2ccccc2)cc(OC)c1OC | · | · | · | · | · | -12%
Cc1cc(N=Nc2c(O)c3ccccc3[nH]c2=O)ccc1N=Nc1ccc(C(=O)N(C)C)cc1 | ? | 13% | 79µM* | ? | -11% | 1%
COc1ccccc1-c1cnc(NC(=O)c2cnccn2)c2c1CCO2 | · | · | · | · | · | 69%[176 µM]
COc1ccc(CC(=O)OCC(=O)Nc2ccc(N3CCOCC3)cc2)cc1 | -16% | 16% | 50µM* | 6% | 10% | 3%
Cc1ccc2c(c1)C(=O)c1ccccc1C2=O | · | · | · | · | · | -4%[176 µM]
Cc1oc2ccccc2c1CC(=O)NCCCN(C)C | -21% | 59% | 50µM* | ? | 8% | ?
COC(=O)CCSc1cc(NCCOC(C)=O)c([N+](=O)[O-])c2nonc12 | -8%[57.1 µM] | -6%[57 µM] | 26% | -11% | -2% | ?
Cc1ccc(-c2[nH]c(=S)[nH]c(=O)c2C#N)cc1 | -20% | 25% | 30%[0.501 µM] | -13% | 20% | 16µM*
CCN1CCC(O)(/C=C/c2ccc(C(C)C)cc2)C(C(=O)/C=C/c2ccc(C(C)C)cc2)C1 (stereo not drawn) | 32µM* | ? | · | · | · | 1.8µM*
CCc1cccc(C)c1Nc1c(-c2ccsc2)nc2ncccn12 | -35% | 0% | -43%[59 µM] | ? | · | 1%
O=C(COC(=O)c1ccco1)NCc1ccco1 | -5% | 36% | -7% | 5% | -4% | 0%
O=c1c2cc(N3CCOCC3)ccc2[nH]c(=S)n1CCCN1CCN(c2ccccc2F)CC1 | · | · | -50%[12.7 µM] | 0% | 13% | ·
CCc1ccccc1NC(=O)CN(C)C(=O)c1cc2ccc(F)cc2nc1C | · | · | · | · | · | -2%
COc1ccc(N2CC(C(=O)Nc3nnc(C4CCCCC4)s3)CC2=O)cc1 (stereo not drawn) | 22µM* | -4% | -7% | -11% | 1% | -25%
COC(=O)c1ccccc1NC(=O)c1ccc2c(c1)OCCO2 | 14% | 94% | 12%[59 µM] | 21% | -4% | 0%
COc1cccc(C2CC(=O)Nc3cc4c(cc32)OCCO4)c1OC(C)C (stereo not drawn) | ? | ? | 45µM* | -34% | 6% | 12%[57.4 µM]
COC(=O)C1=C(Nc2ccccc2NC(=O)c2ccccc2C(=O)O)CSC1 | -14% | 36% | -19% | ? | 45µM* | 162%
COc1ccc(NC2CCCN(C(=O)CCc3cccc(Cl)c3)C2)cc1 (stereo not drawn) | ? | ? | ? | 35µM* | -7% | -18%
CN1CCc2c(sc3nc(SCC(=O)NCc4ccco4)n(-c4ccccc4)c(=O)c23)C1 | -14% | 40% | 45µM* | ? | 0% | 78%
Cc1ccccc1CNC(=O)CC(C)C | · | · | · | · | · | -3%
CCOc1cc(/C=C/c2nc3cc(C)c(C)cc3s2)ccc1OCC(=O)N1CCOCC1 | -14% | 11% | 13µM* | -25% | ? | -19%
COc1ccc(/C=N/OCC(=O)OCC(=O)N(C)c2ccccc2)cc1 | -2% | 21% | 50µM* | -2% | · | -19%
CC1=Nc2ncnn2C(c2ccccc2)/C1=N\O (stereo not drawn) | -12% | 19% | 50µM* | ? | -1% | -3%
Cc1cc(C)nc(N2C[C@H]3OC(=O)N(CCc4ccc(F)cc4)[C@H]3C2)n1 | · | · | · | · | · | -2%
CC(C)C(=O)Nc1cccc(NC(=S)NC(=O)c2ccc3c(c2)OCO3)c1 | 22µM* | 11% | 65% | -15% | 22% | 3.5µM*
Cc1ccc(OCC(=O)N(C)CC(=O)Nc2c(Cl)cccc2Cl)cc1C | · | · | · | · | · | 2%
O=C(c1ccccc1)c1ccc(N2CCOCC2)cc1 | 9% | 67% | · | · | · | ?
O=C(NNC(=S)Nc1cccc(C(F)(F)F)c1)c1ccccc1Cl | -28% | -13% | 3.2µM* | -17% | -3% | ?
